Laboratory results: PubChem BioAssay (NCI)
Compounds without any hit were thinned out: in the full panel of roughly 83,000, 20% have a hit.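 How to read the values: 0–100, growth inhibition (40 = 60% inhibited); 0, no net growth; -100 to 0, cell death (-40 = 40% of starting cells died; -100 = all dead).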 Unmarked numbers belong to inactive results. The source made the active and inactive calls. Rule for the calls: active = growth percent below 10; inactive = the rest.

Each compound was assayed on MDA-MB-468 breast (assay: NCI-60 one-dose screen, 48 h (100 = growth as untreated, 0 = no growth, -100 = all killed)). Conditions: 10 µM unless noted.

SMILES | growth
COc1cc(-c2cc3ncccc3c3nc(OCCN(C)C)c4cccnc4c23)cc(OC)c1OC | -6.09% (active)
COc1ccc(-c2[nH]c3ccc(OC)cc3c2C=C(C#N)C#N)cc1 | -13.7% (active)
COCCNc1ccc2ncc(C#Cc3cncc(C(=O)Nc4ccc(CN5CCN(C)CC5)c(C(F)(F)F)c4)c3)n2n1 | -59.9% (active)
Cc1cccc(OCC(O)CN2CCN(c3ccc(Cl)cc3)CC2)c1 (centres undefined) | 112%
O=C1C(Cl)=C(Nc2ccc3cn[nH]c3c2)C(=O)c2ccccc21 | -82.9% (active)
Cc1ccc(OCCOCCOCCOCCOCCOc2ccc(C)n(O)c2=S)c(=S)n1O | -22.8% (active)
COc1ccc(/C(C)=C(\c2ccc(Cl)cc2)c2ccc(OCCN3CCCCC3)cc2)cc1F | 15.7%
CN(C)c1cccc2c(S(=O)(=O)N[C@H]3CC[C@H]4[C@@H]5CCc6cc(O)ccc6[C@H]5CC[C@]34C)cccc12 | 34.5%
Nc1ccccc1NC(=O)c1ccc(-n2nc(-c3ccccc3)c3ccccc32)cc1 | 94.5%
CNCCCNCCCCNCCCN1C(=O)c2ccc3c4c(ccc(c24)C1=O)C(=O)N(CCCNCc1ccccc1OC)C3=O | 28.6%
O=C(O)c1c[nH]c2ccccc2c1=O | 114%
O=C(c1ccc(Br)cc1)C(Br)C(c1ccc(Cl)cc1)C(c1ccccc1)[N+](=O)[O-] (centres undefined) | 80.7%
Cc1cc(Nc2c3ccccc3nc3ccccc23)ccc1NS(C)(=O)=O | 23.6%
COc1cc2cc3c(nc2cc1OC)CCN3Cc1ccc(NC(=O)Nc2ccc(F)cc2F)cc1 | 45.6%
